Assay outcomes as filed in PubChem BioAssay.
TDP1 cell noCPT: qHTS for Inhibitors of human tyrosyl-DNA phosphodiesterase 1 (TDP1): qHTS in cells in absence of CPT | Potency, µM (highest dose often 46.2 µM), inactives show at the top dose activity change, negative = growth inhibition, hits mostly inhibitors | 15% of 420,000 active | DT40 Tdp1-/- hTDP1 cells, no CPT, ATP luminescence, 48 h; further: potency means the concentration at half of the fitted maximal effect; on the % scale 0 is the no-effect control and ±100 the full control effect; nearly all actives have a fitted effect of over 55% in size
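Cells were dispensed at 400 per well, compounds added by pin tool, plates incubated ≥48 hr at 37 °C, then CellTiter-Glo added for 30 min at room temperature before luminescence reading. Line: DT40 Tdp1-/- complemented with hTDP1; camptothecin omitted.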
TDP1 cell CPT: qHTS for Inhibitors of human tyrosyl-DNA phosphodiesterase 1 (TDP1): qHTS in cells in presence of CPT; 12% of 420,000 active; Potency, µM (highest dose often 46.2 µM), for the others: at the highest dose activity change, negative = growth inhibition, hits mostly inhibitors; AID 686979, 2013; chicken DT40 Tdp1-/-;hTDP1 cells + 20 nM CPT, ATP luminescence, 48 h; further: potency means the concentration at half of the fitted maximal effect; on the % scale 0 is the no-effect control and ±100 the full control effect; nearly all actives have a fitted effect of over 55% in size
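Chicken DT40 Tdp1-/- cells stably complemented with human TDP1 were seeded at 400 cells/well in medium containing 20 nM camptothecin, exposed to pin-transferred compounds, and grown at 37 °C for at least 48 hr. Viability was read as ATP luminescence.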
miR-21 act: qHTS Assay for Modulators of miRNAs and/orActivators of miR-21; HeLa miR-21 FLuc reporter, luciferase, 48 h; Potency, µM (titrated, usually from 38.3 µM), inactives show top-dose activity change, positive = activation, most hits filed as activators; 340,000 tested, under 10 active; AID 2288, 2010;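 further: % of control where 0% means no effect; miR-21 action dims this reporter so a rising signal means less miR-21 action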
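HeLa miR-21-FLuc reporter line, endogenous miR-21; 2000 cells/well in DMEM/10% FBS; compound titration up to ~40uM final, 48 h, 37 degree Celsius; luciferase detection reagent, 15 min lysis, CCD luminescence.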
uPA generation: qHTS for Inhibitors of Cell Surface uPA Generation | Potency, µM (highest dose often 38.3 µM), inactives show at the top dose activity change, negative = inhibition, most hits filed as inhibitors | 0.31% of 330,000 active | cell surface uPA generation assay, qHTS; active means well fitted inhibition curve with a large enough effect; inconclusive means small, poorly fitted or top-dose-only effect; inactive means no such curve, though single readings can be large or run the other way; tested in mouse RAW 264.7 cells; further: potency means the concentration at half of the fitted maximal effect; on the % scale 0 is the no-effect control and ±100 the full control effect; nearly all actives have a fitted effect of over 55% in size
TDP1 block: qHTS Assay for Inhibitors of Tyrosyl-DNA Phosphodiesterase (TDP1); Tyrosyl-DNA phosphodiesterase 1 (Homo sapiens), Q9NUW8; recombinant TDP1, AlphaScreen DNA substrate cleavage; Potency, µM (titrated, usually from 130 µM), for the others: at the top dose activity change, negative = inhibition, hits mostly inhibitors; 0.28% of 350,000 active; further: potency means the concentration at half of the fitted maximal effect; on the % scale 0 is the no-effect control and ±100 the full control effect; nearly all actives have a fitted effect of over 40% in size
Target sequence (Q9NUW8 whole entry, looked up): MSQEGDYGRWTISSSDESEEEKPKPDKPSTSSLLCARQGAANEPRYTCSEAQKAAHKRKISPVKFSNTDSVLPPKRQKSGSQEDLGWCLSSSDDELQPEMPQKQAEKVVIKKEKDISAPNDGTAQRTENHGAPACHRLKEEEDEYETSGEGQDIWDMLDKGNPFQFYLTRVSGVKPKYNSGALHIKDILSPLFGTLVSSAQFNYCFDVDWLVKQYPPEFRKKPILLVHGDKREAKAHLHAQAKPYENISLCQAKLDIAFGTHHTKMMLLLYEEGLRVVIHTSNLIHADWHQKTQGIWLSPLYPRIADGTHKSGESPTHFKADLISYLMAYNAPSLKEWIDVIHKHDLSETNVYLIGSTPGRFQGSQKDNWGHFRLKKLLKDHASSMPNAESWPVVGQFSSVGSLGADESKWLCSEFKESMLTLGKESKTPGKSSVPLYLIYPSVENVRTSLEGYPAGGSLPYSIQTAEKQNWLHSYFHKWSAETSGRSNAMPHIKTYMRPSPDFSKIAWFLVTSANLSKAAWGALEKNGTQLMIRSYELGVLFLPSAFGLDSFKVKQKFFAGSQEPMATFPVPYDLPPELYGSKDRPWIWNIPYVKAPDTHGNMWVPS
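Recombinant E. coli-expressed Tdp1 (1 nM) preincubated with compound 15 min at RT, then 5'-biotin/3'-phosphotyrosine-FITC DNA substrate (15 nM) added for 5 min. AlphaScreen beads (10 ug/ml) added, 10 min RT; tyrosine-FITC cleavage read as signal loss.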
* = called active by the depositor; ? = inconclusive; nt = no result shown; [ ] = remark or other dose. In the library only some 16% were active in any assay of this set; here they are far more common. Unless noted, the call rests on the fitted dose curve; in most records, active means well fitted curve in the direction sought with a large enough effect; inconclusive means small, poorly fitted or top-dose-only effect, or another doubt; inactive means no such curve, though single readings can be large; an effect the other way counts as inactive or inconclusive.

SMILES	TDP1 cell noCPT	TDP1 cell CPT	miR-21 act	uPA generation	TDP1 block
Cc1cccc2sc(N(CCN3CCOCC3)C(=O)CCS(=O)(=O)c3ccccc3)nc12	21µM*	16µM*	nt	-18%	8%
Cc1nn(-c2ccccc2)c(OC(=O)c2ccccc2Cl)c1S(=O)(=O)c1ccccc1	-24%	-8%	-3%	nt	-8%
COc1cc(OC)c(C(=O)OC(C)C(=O)Nc2cccc(C(F)(F)F)c2)cc1OC (centres undefined)	?	23µM*	-6%	2%	2%
COC(=O)c1ccc(CN(c2ccc(C(=O)O)c(O)c2)S(=O)(=O)c2ccc(Cl)c([N+](=O)[O-])c2)cc1	16µM*	16µM*	8%	-10%	nt
COC(=O)C(NC(C)=O)(Nc1ccccn1)C(F)(F)F (centres undefined)	6%	-2%	0%	1%	3%
Cc1cc(=O)c(C(=O)NCCCc2ccncc2)c2n1-c1ccccc1SC(c1cccs1)C2 (centres undefined)	-19%	?	nt	nt	nt
CN(C)S(=O)(=O)c1ccc(N2CCCC2)c(C(=O)Nc2ccccc2N2CCOCC2)c1	?	-25%	-10%	-5%	7%
CCCCNC(=O)Cn1c(=O)oc2cc(S(=O)(=O)N3CC(C)CC(C)C3)ccc21 (centres undefined)	?	12µM*	0%	-9%	0%
Clc1ccccc1Cc1noc(CN2CCN3CCCC3C2)n1 (centres undefined)	-8%	-1%	-4%	9%	nt
COc1ccc(Cc2c(C(C)(C)C)nc3c(C)cc(Br)cn23)c(C)c1	23µM*	18µM*	nt	nt	nt
CC(C)CC(COCc1ccc(Cl)cc1)N1CCN(C(=O)c2cccc(C(F)(F)F)c2)CCC1=O (centres undefined)	21µM*	16µM*	0%	8%	-4%
Cc1ccc(C)c(NC(=O)CCc2nc(-c3ccc(C(C)(C)C)cc3)no2)c1	16µM*	23µM*	25%	nt	4%
Cc1cc(C)cc(N2CC34C=CC(O3)C(C(=O)OCC(=O)NCc3ccco3)C4C2=O)c1 (centres undefined)	-23%	3%	0%	0%	0%
N=c1c2c(-c3ccccc3)c(-c3ccccc3)n(Cc3ccco3)c2ncn1CCO	6.5µM*	7.3µM*	?	-7%	3%
O=C(c1cccnc1)N1N=C(C2CCCCC2)CC1(O)C(F)(F)F (centres undefined)	8.2µM*	6.5µM*	1%	-1%	5%
CCCCCCn1c(=O)n2n(c1=O)C[C@]1(OC(=O)NCc3ccccc3F)CN(S(=O)(=O)c3ccc(C)cc3)C[C@]1(O)C2	15µM*	?	nt	nt	nt
COC(=O)c1ccc(CSc2nnc(NC(=O)C3CC(=O)N(c4ccc5c(c4)OCCO5)C3)s2)cc1 (centres undefined)	21µM*	23µM*	-5%	8%	5%
CCOc1cc(CN2CCN(c3cccc(C(F)(F)F)c3)CC2)ccc1OC	16µM*	?	0%	4%	-1%
Cc1cc2c(cc1C)-n1nnnc1C(N1CCN(CC(=O)NC(C)C)CC1)C(=O)N2 (centres undefined)	-28%	?	nt	nt	nt
CCN1CCc2nc3sc(C(=O)Nc4cccnc4Cl)c(N)c3cc2C1	?	?	2%	15%	3%
O=C(COc1ccccc1)Nc1ccc(N2CCN(C(=O)c3ccco3)CC2)cc1	-27%	0%	12%	4%	3%
COc1ccccc1-c1nc(NCc2cccnc2)c2ccccc2n1	?	-17%	nt	nt	nt
COc1cc(Br)c(CNc2cc(C)ccc2C)cc1OC	16µM*	?	16%	?	nt
CCOC(=O)C1CCCN(C(=O)c2ccc(Cl)c(S(=O)(=O)N3CCc4ccccc43)c2)C1 (centres undefined)	13µM*	?	nt	-6%	nt
Cc1ccc(C)c(OCC(=O)N/N=C/c2c(C)nn(-c3ccccc3)c2Cl)c1C	7.3µM*	15µM*	-6%	2%	0%
SMILES	TDP1 cell noCPT	TDP1 cell CPT	miR-21 act	uPA generation	TDP1 block
CC(=O)c1ccc(NC(=O)c2nn(C)c3c2COc2ccccc2-3)cc1	?	15µM*	-6%	nt	11%
Cc1ccc(OCc2nc(C#N)c(N3CCN(Cc4ccccc4)CC3)o2)cc1	?	18µM*	0%	5%	3%
O=C(Nc1ccc(OC(F)F)cc1)c1ccccn1	3%	4%	-16%	-9%	-3%
Cc1cc(C)c(NC(=O)c2cccc3c2C(=O)N(C2CCCCC2)C3)c(C)c1	16µM*	?	-4%	1%	2%
CC(=O)N(CCc1cccc(C)c1)Cc1cc2cc(C)ccc2[nH]c1=O	?	15µM*	0%	-8%	nt
O=C(Nc1ccc2nc(N3CCOCC3)sc2c1)c1cc2ccccc2o1	?	23µM*	nt	nt	nt
Cc1ccc(C(C)C)c(OCc2ccc(-c3nnco3)cc2)c1	21µM*	16µM*	-2%	13%	-2%
COc1ccc(-c2nnc(SCc3csc(N)n3)n2C)cc1	-7%	-15%	-8%	nt	4%
CC(C)(C)NC(=O)C(c1ccc(F)cc1)N(Cc1ccco1)C(=O)CCC(=O)Nc1ccccn1 (centres undefined)	-1%	1%	-1%	-4%	5%[0.0935 µM]
CCN(c1ccccc1)S(=O)(=O)c1ccc(Cl)c(NC(=O)Nc2ccc(Cl)cc2C#N)c1	16µM*	16µM*	-1%	-1%	7%
c1ccc(-c2cnnc(N3CCOCC3)n2)cc1	?	?	-46%	10%	2%
O=C1NC(Cc2ccccc2)c2nc3ccc(Cl)cc3c(=O)n2-c2cc(Cl)ccc21 (centres undefined)	nt	nt	nt	nt	0%
COc1cccc(Nc2nc(CN)cs2)n1	?	-21%	nt	nt	nt
CN(C(=O)c1ccncc1)C1CC(C)(C)N(O)C(C)(C)C1	-23%	-1%	-2%	1%	8%
COc1ccc(C2=Nc3ccccc3N(C(=O)c3ccncc3)C2C(=O)NC(C)C)cc1 (centres undefined)	-28%	?	nt	nt	nt
CCn1cc(/C=N/N=C2\CCC3C4CCc5cc(O)ccc5C4CC[C@]23C)c(C)n1 (some centres undefined)	21µM*	16µM*	-1%	-5%	8%
COc1ccc(CCNS(=O)(=O)c2cc(-c3onc(C)c3C)ccc2OC)cc1OC	?	-24%	-5%	nt	3%
O=C(NN=Cc1ccccc1O)C(O)(c1ccccc1)c1ccccc1	8.2µM*	23µM*	nt	-3%	nt
COc1ccc(NC(=O)CSc2nc3c(oc4ccccc43)c(=O)n2-c2ccc(C)c(C)c2)cc1	0%	-5%	11%	nt	-3%
COc1ccc(CCNc2nc(SCc3cccc(F)c3)nc3ccccc23)cc1OC	?	16µM*	-1%	nt	-1%
COc1ccc(NC(=O)C2Cc3c(-c4ccccc4Oc4ccccc4)ccnc3O2)cc1OC (centres undefined)	16µM*	9.2µM*	nt	nt	nt
Cc1ccc(C(=O)C2CCN(S(=O)(=O)c3ccccc3C(=O)O)CC2)cc1	0%	0%	0%	0%	6%
